Test results: PubChem BioAssay AID624298 (National Center for Advancing Translational Sciences (NCATS), 2012)
Results filed as inconclusive are left out. Where a call stands in place of a potency, no number is given. Activity calls are given as the source filed them. Calls follow the shape of the dose curve; as a rule, active = well fitted activation curve with a large enough effect; inconclusive = small, poorly fitted or top-dose-only effect; inactive = no such curve, though single readings can be large or run the other way.

Experiment: Activators of T cell receptors: Hit Validation
Details: primary human leukocytes, cytokine release by HTRF, 48 h, TCR-stimulated with anti-CD3 beads; series mostly up to 46.1 µM
Procedure, shortened: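 Readout is IL-2 secretion by HTRF, measured after 48 hr in which primary human leukocytes received compound together with a-CD3 beads as the only TCR stimulus.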
Potency is read from the fitted curve at half-maximal effect.

Compound	Potency
O=S(=O)(c1ccc(=S)[nH]c1)N1CCCCCC1	inactive
N#Cc1ccc(CN2CCN(C(=O)c3cc(Cl)c4c(c3)OCCO4)CC2)cc1	inactive
CC(=O)Nc1ccc(NC(=O)C(C)OC(=O)c2c(NC(C)=O)sc(C)c2C)cc1 (configuration not stated)	inactive
O=C(c1cc(-c2ccc(F)cc2)nc2ccccc12)N1CCN(C2CCS(=O)(=O)C2)CC1 (configuration not stated)	inactive
CC(C)c1nnc(SCC(=O)N2CCOCC2)n1C	inactive
Cc1ccc(NC(=O)C2CC(=O)N(Cc3ccco3)C2)cc1 (configuration not stated)	inactive
COc1ccc(OC)c(NC(=O)CSc2nc3[nH]c(=O)cc(O)c3s2)c1	inactive
CC(NC(=S)NCCN1CCOCC1)C12CC3CC(CC(C3)C1)C2 (configuration not stated)	inactive
CC(=O)c1cccc(S(=O)(=O)N2CCC(C(=O)Nc3cccc(C(=O)NC4CC4)c3)CC2)c1	inactive
CCC(/C=C1\Sc2ccc(OC)cc2N1CCO)=C\c1sc2ccc(OC)cc2[n+]1CCO	9.96 µM (active)
Cc1ncc[nH]1	inactive
CCN(CC)CC(=O)c1c(N)n(Cc2ccccc2)c(=O)n(C)c1=O	inactive
